Records with an inconclusive call do not appear. Active and inactive are the calls of the source. Unless noted, calls follow the shape of the dose curve; as a rule, active = well fitted curve in the direction sought with a large enough effect in the repeat runs; inconclusive = weak or mixed curves; inactive = no such curve, though single readings can be large; an effect the other way counts as inactive or inconclusive.
Legend:
[1] = qHTS assay for small molecules that induce genotoxicity in human embryonic kidney cells expressing luciferase-tagged ATAD5 (AID 651632); also: nearly all actives have a fitted effect of over 15% in size
Outline: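 Genotoxicity read-out via ATAD5-luciferase: HEK293T cells, 16 hr compound incubation at 37C, Amplite detection.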

[2] = qHTS assay for small molecule agonists of the p53 signaling pathway - cell viability (AID 651633; calls by dose curve;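 also: p53RE-bla HCT reporter cells with a stable beta-lactamase p53 reporter; series mostly up to about 83 µM; nearly all actives have a fitted effect of over 30% in size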)
Outline: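 p53RE-bla cells, seeded at 4,000 per well and rested 5 h at 37 C/5% CO2, received compounds in DMSO for 16 h at 37 C. CellTiter-Glo was then added, and luminescence was read after 30 min at room temperature to gauge cytotoxicity.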

[3] = qHTS assay for small molecules that induce genotoxicity in human embryonic kidney cells expressing luciferase-tagged ATAD5 - cell viability (AID 651634; calls by dose curve; also: nearly all actives have a fitted effect of over 25% in size)
Outline: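 Live-cell protease activity (CellTiter-Fluor, fluorescence) indicates viability. HEK293T cells with luciferase-tagged ATAD5; 15.5 hr compound treatment at 37C.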

[4] = qHTS assay for small molecule disruptors of the mitochondrial membrane potential - cell viability (AID 720634; calls by dose curve;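 also: human HepG2 liver cancer cells; series mostly up to about 83 µM; nearly all actives have a fitted effect of over 20% in size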)
Outline: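 Human hepatoma HepG2 cells were treated for 1 hr with test chemicals, then given m-MPI dye and CellTiter-Glo. Cell viability reflects luminescence proportional to cellular ATP.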

[5] = qHTS assay for small molecule disruptors of the mitochondrial membrane potential (AID 720635)
Outline: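 HepG2 cells (2,000/well) attached overnight at 37C, then took compound for 1 hr at 37C, 5% CO2. Mito-MPS dye was added for 30 min; fluorescence was read at 490/535 nm (monomers) and 540/590 nm (aggregates).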

[6] = qHTS assay to test for compound auto fluorescence at 590 nm (red) in HepG2 cells (AID 720674)
Outline: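 Intrinsic compound fluorescence in the red window (Ex/Em 540/590 nm) is measured in attached HepG2 cells exposed for 1 hr, DMSO vehicle as baseline, benchmarked to Rose Bengal sodium.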

[7] = qHTS assay to test for compound auto fluorescence at 535 nm (green) in HepG2 cells (AID 720675)
[8] = qHTS assay to test for compound auto fluorescence at 460 nm (blue) in HEK293 cells (AID 720678)
Outline: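 After cell attachment (4-5 hr, 37C), compounds were pinned onto HEK293 monolayers in 10% dialyzed FBS medium. The blue channel (405/460 nm) was read following overnight culture. Equivalency was calculated against triamterene.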

[9] = qHTS assay to test for compound auto fluorescence at 590 nm (red) in HEK293 cells (AID 720679)
Outline: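 Plates of HEK293 cells (10% dialyzed FBS) are treated with 23 nL compound or DMSO vehicle after a 4-5 hr attachment period, incubated overnight at 37C, and read for red fluorescence at 540/590nm.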

[10] = qHTS assay to test for compound auto fluorescence at 535 nm (green) in HEK293 cells (AID 720680)
[11] = qHTS assay to test for compound auto fluorescence at 460 nm (blue) in HEK293 cell free culture (AID 720681)
Outline: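 Test compounds were pinned into cell-free culture medium (DMEM with 10% FBS) and fluorescence was read directly at Ex/Em 405/460 nm. Signals were expressed as fluorescence equivalents of triamterene, with DMSO vehicle as control.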

[12] = qHTS assay to test for compound auto fluorescence at 535 nm (green) in HEK293 cell free culture (AID 720682)
Outline: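 Green-label autofluorescence (485 nm excitation, 535 nm emission) measured on compound added to cell-free culture medium (DMEM, 10% FBS). Output is expressed relative to fluorescein.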

[13] = qHTS assay to test for compound auto fluorescence at 590 nm (red) in HEK293 cell free culture (AID 720683)
Outline: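 Tox21 10K library compounds were pinned into cell-free DMEM with 10% FBS and fluorescence was read at excitation 540 nm. Activity is expressed as Rose Bengal sodium equivalency.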

[14] = qHTS assay to test for compound auto fluorescence at 590 nm (red) in HepG2 cell free culture (AID 720684)
Outline: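 Measured in medium alone (MEM containing 10% FBS) following pintool addition of compound; emission at 590 nm with 540 nm excitation, referenced to Rose Bengal sodium.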

[15] = qHTS assay to test for compound auto fluorescence at 460 nm (blue) in HepG2 cell free culture (AID 720685)
Outline: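 Compound (23 nL) or DMSO pinned into cell-free MEM with 10% FBS; blue fluorescence read at 405/460 nm excitation/emission, expressed as auto-fluorescence equivalency to triamterene.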

[16] = qHTS assay to test for compound auto fluorescence at 535 nm (green) in HepG2 cell free culture (AID 720686)
[17] = qHTS assay to test for compound auto fluorescence at 460 nm (blue) in HepG2 cells (AID 720687)
Outline: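 Cells (2,000/well in MEM with 10% FBS) attached overnight at 37 C, then were exposed to compound or DMSO for 1 hr at 37 C, 5% CO2. Fluorescence read at Ex/Em 405/460 nm, expressed as triamterene-equivalent signal.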

[18] = target: Glucocorticoid receptor (Homo sapiens) (UniProt P04150); experiment: qHTS assay to identify small molecule agonists of the glucocorticoid receptor (GR) signaling pathway (AID 720691; active = well fitted activation curve with a large enough effect in the signal ratio in the repeat runs, not every such curve was filed as active; the % refers to the signal ratio)
Outline: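 Beta-lactamase reporter activity, read as fluorescence intensity, was measured in GR-bla HeLa cells exposed to compounds for 18 h at 37 C and then loaded with LiveBLAzer B/G FRET substrate for 2 h at room temperature.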

[19] = target: Glucocorticoid receptor (Homo sapiens) (UniProt P04150); experiment: qHTS assay to identify small molecule antagonists of the glucocorticoid receptor (GR) signaling pathway (AID 720692; active = well fitted inhibition curve with a large enough effect in the signal ratio in the repeat runs, not every such curve was filed as active; the % refers to the signal ratio)
Outline: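 Fluorescence from cleaved LiveBLAzer B/G FRET substrate reports GRE-driven beta-lactamase in HeLa cells; compounds are tested against 5 nM dexamethasone (final) over 18 h at 37 C, substrate incubation 2 h at room temperature.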

Measured: Potency

Glucocorticoid receptor (Homo sapiens), sequence (P04150 whole entry, looked up): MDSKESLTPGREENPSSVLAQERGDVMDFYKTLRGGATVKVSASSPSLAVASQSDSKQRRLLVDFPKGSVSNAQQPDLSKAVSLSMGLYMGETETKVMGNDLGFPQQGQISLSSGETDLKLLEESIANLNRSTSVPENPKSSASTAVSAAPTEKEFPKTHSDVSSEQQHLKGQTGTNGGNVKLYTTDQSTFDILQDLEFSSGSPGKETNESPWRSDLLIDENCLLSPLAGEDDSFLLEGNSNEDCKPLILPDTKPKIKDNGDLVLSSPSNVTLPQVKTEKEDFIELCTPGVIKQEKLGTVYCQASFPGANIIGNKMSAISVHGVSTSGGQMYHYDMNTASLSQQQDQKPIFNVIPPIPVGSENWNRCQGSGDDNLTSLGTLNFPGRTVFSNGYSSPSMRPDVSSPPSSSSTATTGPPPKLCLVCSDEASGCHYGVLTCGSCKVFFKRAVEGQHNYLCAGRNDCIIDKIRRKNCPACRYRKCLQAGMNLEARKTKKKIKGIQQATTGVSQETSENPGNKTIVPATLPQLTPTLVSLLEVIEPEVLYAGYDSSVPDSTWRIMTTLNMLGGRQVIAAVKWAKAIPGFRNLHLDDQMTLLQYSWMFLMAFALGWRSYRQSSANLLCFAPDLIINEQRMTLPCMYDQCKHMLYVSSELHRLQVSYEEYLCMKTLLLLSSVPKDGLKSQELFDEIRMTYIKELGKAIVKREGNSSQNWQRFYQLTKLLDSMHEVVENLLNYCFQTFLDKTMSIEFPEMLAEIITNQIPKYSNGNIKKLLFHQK

CN(N=O)c1ccc([N+](=O)[O-])cc1
inactive: all assays above

O=Cc1ccc2c(c1)OCO2
not listed: [19]
inactive: all other assays above

CN1C(=O)C(O)N=C(c2ccccc2)c2cc(Cl)ccc21 (centres undefined)
not listed: [5] | [18] | [19]
inactive: all other assays above

O=S(=O)(Cl)c1ccccc1
not listed: [8] | [18] | [19]
inactive: all other assays above

CCCC(=O)Cl
not listed: [8]
inactive: all other assays above

CC(C)N(CCC(C(N)=O)(c1ccccc1)c1ccccn1)C(C)C (centres undefined)
not listed: [18] | [19]
inactive: all other assays above

COP(=O)(OC)O/C(=C/Cl)c1cc(Cl)c(Cl)cc1Cl
not listed: [5] | [18] | [19]
inactive: all other assays above

CCCCCCCCCCOC(=O)c1ccccc1C(=O)OCCCCCCCCCC
not listed: [5] | [18] | [19]
inactive: all other assays above

CN1[C@@H]2CC[C@H]1CC(OC(=O)c1cc(Cl)cc(Cl)c1)C2 (some centres undefined)
not listed: [5] | [19]
inactive: all other assays above

CC(=O)NC1CCSC1=O (centres undefined)
not listed: [8]
inactive: all other assays above

O=C(C(Cl)(Cl)Cl)C(Cl)(Cl)Cl
inactive: all assays above

O=Cc1ccc(Cl)cc1Cl
not listed: [5] | [19]
inactive: all other assays above

O=C1NCN(c2ccccc2)C12CCN(CCCOc1ccc(F)cc1)CC2
not listed: [5] | [18] | [19]
inactive: all other assays above

CC(C)(OO)c1ccccc1
not listed: [19]
inactive: all other assays above

C=CC(=O)OCCCCO
not listed: [19]
inactive: all other assays above

Source: PubChem BioAssay (Tox21)
